Bioassay records from PubChem.
A selection: hits, their analogues and other compounds. The true share with any hit is near 4.7%.
HSF-1 act = HSF-1 activators, primary screen, NIH3T3-HGL cells, MG132 stress, luminescence, single point; NIH3T3-HGL HSF-1 luciferase reporter, 8 h; 100% = twice DMSO control signal; activation, % at 9 µM; 300,000 compounds, 1.7% hits;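 active means mean replicate activation of at least 50% with a set share of replicates each reaching 50%; inconclusive means only one of those two conditions met; inactive means mean below 50% and too few replicates reaching it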
HSF1 inh = HSF1 inhibitors in luciferase reporter cells, primary screen, cell-based, NIH3T3, luminescence; 300,000 compounds, 0.77% hits; NIH3T3-HGL HSE-luciferase, MG132-induced, luminescence 8 h; hits give low values; activity change, negative = inhibition, % at 7.5 µM (by protocol); AID 2098, 2009;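 active means more than half of replicate wells show activity change below -50%, luminescence cut by over half; inconclusive means some wells, but at most half, below -50%; inactive means no replicate well below -50%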;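 further: luciferase reports HSF-1 transcriptional activity via heat shock element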
HSP90 refold inh = HSP90 inhibitors, primary screen, cell lysate, luminescence. AID 1789, 2009. Heat shock protein HSP 90 (rabbit reticulocyte lysate; luciferase refolding). Rabbit reticulocyte lysate, luciferase refolding luminescence, 3 h. 290,000 compounds, 0.91% hits. inhibition, % at 5.6 µM;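 active means inhibition above the screen-wide mean plus 3 SD, computed separately per campaign, cut at about 16% in these data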;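 further: inhibitors lower the luminescence because luciferase stays unfolded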
TROY signal inh = inhibitors of TROY-driven NF-kB signaling, primary screen, Q293 LMP1-TROYcd cells, NF-kB luciferase, uHTS; Q293 LMP1-TROYcd NF-kB luciferase reporter, 4 h; inhibition, % at 10 µM; 360,000 compounds, 0.98% hits;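 active means compounds whose plate-normalised and pattern-corrected inhibition of the luciferase reporter signal at the single screening dose is 50% or more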
TWEAK-Fn14 inh = inhibitors of TWEAK-Fn14 signaling, primary screen, luciferase reporter cells, uHTS. TWEAK-stimulated Fn14 reporter cells, luciferase luminescence, 8 h. inhibition, % at 10 µM. 360,000 compounds, 2% hits; in the data active means inhibition above about 50%
EBV LMP1 NFkB = EBV LMP1-driven NF-kappaB luciferase reporter inhibitors, primary screen, cell-based, luminescence, single point; LMP1-induced NF-kappaB luciferase reporter cells; inhibition, % at 12.5 µM; 350,000 compounds, 0.69% hits; in the data active means inhibition above about 41%; inconclusive means no clear call, values can overlap the other calls
Hits are given with their value; i = inactive; ? = inconclusive; nt = not tested or not shown.

SMILES	HSF-1 act	HSF1 inh	HSP90 refold inh	TROY signal inh	TWEAK-Fn14 inh	EBV LMP1 NFkB
CCOC(=O)c1cnn(-c2ccccc2)c1-c1ccccc1	i	i	i	i	i	i
CCCNC(=O)C1(C)CCN1C(=O)c1cc(C)n(C)n1 (stereo not given)	nt	nt	nt	i	i	nt
CCc1nn(C(CC)C(=O)NCc2cccc(OC)c2)c(=O)c2cc3occc3n12 (stereo not given)	i	i	i	i	i	i
CCNC(=O)C1(C)CCCN(Cc2ccc(-n3ccnc3)cc2)C1 (stereo not given)	nt	nt	nt	i	i	nt
COc1ccc(C(=O)Nc2ccc(Cl)c(S(=O)(=O)N3CCOCC3)c2)cc1	nt	nt	nt	i	i	i
Cc1c(C(=O)Nc2nc3ccccc3[nH]2)oc2ccccc12	68	i	i	i	i	i
COc1ccc(C2CC=C(C(C)=O)CN2S(=O)(=O)c2ccc(Cl)cc2)cc1 (stereo not given)	nt	nt	nt	i	i	nt
CCOc1ccc(NC(=O)Cn2cc(C(C)=O)c3ccccc32)cc1	i	i	i	i	i	i
O=C(OCC(=O)N1CCc2ccccc2C1)c1cccs1	80.1	i	i	i	i	i
Cc1nc2c(cc1C(=O)N/N=C/c1ccc(O)c(O)c1)c(=O)n(C)c(=O)n2C	i	-73.0	i	i	i	i
O=c1cnn(Cc2ccc(F)cc2)c2ccccc12	i	i	i	i	i	i
O=C(Cc1ccccc1[N+](=O)[O-])NCc1ccc(Cl)cc1Cl	80.7	i	i	i	i	i
Nc1c(C(=O)Nc2nccs2)sc2nc(-c3cccs3)cc(C(F)(F)F)c12	i	i	i	i	i	i
Nc1c(C(=O)NCc2ccco2)c2nc3ccccc3nc2n1CCc1ccccc1F	i	i	i	53.9	i	i
Cc1ccc(OCC(=O)NNc2c3ccccc3nc3ccccc23)cc1	i	i	i	i	72.4	i
CC1(C(=O)NS(=O)(=O)Cc2ccccc2)CCN1C(=O)CCc1ccccc1 (stereo not given)	nt	nt	nt	i	i	nt
CCCn1c(NC(=O)c2ccccc2)nc2ccccc21	i	i	i	i	i	i
CN(Cc1ccccc1)C(=O)CCC1CCN(C(=O)CC2=CCCCC2)CC1	71	i	i	i	i	i
COc1ccc(S(=O)(=O)Nc2cccnc2)c(C)c1C	i	i	i	i	i	i
O=C(Nc1ccc2c(c1)OCO2)c1cc(C2CCCCN2C(=O)c2ccc3c(c2)CCO3)on1 (stereo not given)	nt	nt	nt	i	i	nt
CC(C)C(=O)N1CCC1(C)C(=O)NCc1ccc(F)cc1Cl (stereo not given)	nt	nt	nt	i	i	nt
N#Cc1cccc(NCC(=O)Nc2ccc3c(c2)OCCO3)c1	68	i	i	i	i	i
CC(/C=C/c1cccs1)=C\C(=O)O	91.5	i	i	i	i	i
Cc1c(C#N)c2n(c1C)CCCC(=O)N2	nt	nt	nt	i	i	i
CN(C)c1ccc(/C=C/C=N/Nc2nc(N3CCOCC3)nc(N3CCOCC3)n2)cc1	79	i	i	i	i	i
SMILES	HSF-1 act	HSF1 inh	HSP90 refold inh	TROY signal inh	TWEAK-Fn14 inh	EBV LMP1 NFkB
CC(=O)Nc1ccc(OCc2nnc(-c3ccc(Cl)cc3)o2)cc1	65	i	i	i	i	i
O=C(CC(=O)c1ccccc1O)c1cccc(F)c1	i	i	i	i	i	i
CNc1ncc(C(=O)c2ccccc2)s1	57.5	i	i	i	i	i
O=C(Nc1cccc(Br)c1)c1ccc(Cl)c(S(=O)(=O)N2CCOCC2)c1	i	i	i	i	77	i
Cc1ccc(-n2nnnc2CNC(=O)C(=O)c2c[nH]c3ccccc23)cc1C	nt	nt	nt	i	i	i
O=C1c2ccccc2CN1c1ccccc1	i	i	i	i	i	i
COc1ccc(C2=NN3C(C2)c2ccccc2OC3c2cccs2)cc1 (stereo not given)	63	i	i	i	i	i
COc1ccc(C)cc1S(=O)(=O)N1CCCC(N2CCN(c3ccccc3)CC2)C1 (stereo not given)	nt	nt	nt	i	i	i
O=C(Cc1ccccc1)NC(Nc1cccc2ccccc12)C(Cl)(Cl)Cl (stereo not given)	i	i	i	56	i	i
CC1(C(=O)Nc2ccc(Cl)c(C(F)(F)F)c2)Cc2c(-c3ccc(C(N)=O)cc3)ccnc2O1 (stereo not given)	nt	nt	nt	i	i	nt
CC1(C(=O)NCCC(F)(F)F)Cc2c(-c3ccccc3)ccnc2O1 (stereo not given)	nt	nt	nt	i	i	nt
Cc1cccc(-[n+]2c(C)cc(C)c3c(=O)[nH]c(=O)[nH]c32)c1	63	i	i	i	i	i
Cc1cc(CSc2ccccc2)ccc1NC(=O)c1ccc(CN2CCOCC2)cc1	i	i	i	i	52	i
CNC(=O)C(C)N1c2cccc3cccc(c23)S1(=O)=O (stereo not given)	i	i	i	i	i	i
CCOc1ccc(NC(=O)NNC(=O)c2cc3ccccc3cc2O)cc1	i	i	i	52	55	i
CCOc1ccccc1-c1noc(CCCC(=O)NC2CCCCC2)n1	64	i	i	i	i	i
CC(=O)Nc1ccc(NC(=O)c2nc(S(=O)(=O)Cc3cccc(C)c3)ncc2Cl)cc1	i	?	i	74.8	70.0	i
O=C(COC(=O)C12CC3CC(CC(C3)C1)C2)NCCCc1ccccc1	i	i	i	i	i	i
Cc1cc(=O)n(Cc2ccccc2)c2ccccc12	i	i	i	i	i	i
COc1cccc(CNC(=O)[C@@H]2CCCN2C(=O)[C@H]2CCCCN2C(=O)c2ccccc2C)c1	nt	nt	nt	i	i	nt
N=c1c[n+](N2CCOCC2)[n-]o1	i	i	i	i	72	i
Cc1nonc1NC(=O)CSc1nc(C2CCCCC2)nc2ccccc12	i	i	i	i	i	i
NC(=O)N/N=C/c1cccc(OCc2ccc(F)cc2)c1	i	-73.6	i	i	i	i
CN=c1scc(-c2ccc(Br)cc2)n1C	i	i	i	i	i	i
CC1CCN(C(=O)COC(=O)c2cccs2)CC1	nt	nt	nt	i	57.5	i
O=S(=O)(Nc1ccc(C(O)(C(F)(F)F)C(F)(F)F)cc1)c1ccc(Cl)c2nonc12	nt	nt	nt	i	76	nt
COc1cccc(NC(=O)N(C)C[C@H]2Oc3ncc(Br)cc3C(=O)N([C@H](C)CO)C[C@H]2C)c1	nt	nt	nt	i	i	i
C/C(=N\Nc1ccc(C(=O)c2c(C)cc3ccccn23)cc1[N+](=O)[O-])c1ccc(O)cc1	i	i	i	i	62.1	i
COc1cc(/C=C2\CC/C(=C\c3cc(OC)c(O)c(OC)c3)C2=O)cc(OC)c1O	nt	nt	i	i	79.5	i
C=CCN1C(=O)N(/C=C/C)c2cccc3cccc1c23	i	i	i	56	i	i
